ALOX15B inhib: qHTS Assay for Inhibitors of 15-hLO-2 (15-human lipoxygenase 2) | Polyunsaturated fatty acid lipoxygenase ALOX15B (Homo sapiens), O15296 | purified 15hLO-2, xylenol orange hydroperoxide absorbance | Potency, µM (titrated, usually from 57.1 µM), inactives show top-dose activity change, negative = inhibition, actives largely listed as inhibitors | hit rate 0.56% among 110,000 | AID 881, 2007; also: potency is read from the fitted curve at half-maximal effect; nearly all actives have a fitted effect of over 60% in size
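Read-out: hydroperoxide product oxidises ferrous iron, measured as xylenol orange complex via the 573-to-405 nm absorbance ratio after 30 min. Reaction: 50 nM enzyme, 15 min compound preincubation, 45 uM arachidonic acid, 90 min RT, Hepes pH 7.5 with Triton X-100.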
PNC assembly inh: High Content Assay for Compounds that inhibit the Assembly of the Perinucleolar Compartment; PC3M PTB-GFP, PNC prevalence imaging, 16 h; stronger effect = lower value; activity change (PNC), negative = inhibition, % at 10 µM; hit rate 3.1% among 140,000;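 active = readout at or below -70, meaning at least 70% loss of cells showing the perinucleolar compartment, a nuclear body marking cancer cells; inconclusive = readout between -30 and a set limit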;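 also: plate controls were DMSO wells for no effect and camptothecin positive control wells for full effect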
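PC3M cells stably expressing PTB-GFP, 750–1000 cells/well, treated 16 h at 37 °C with compound (23 nl of library stock), in duplicate. After paraformaldehyde fixation and Hoechst stain, imaged at 20x; PNC prevalence scored by image analysis.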
12-hLO inh: qHTS Assay for Inhibitors of 12-hLO (12-human lipoxygenase); AID 1452, 2008; Potency, µM (top dose mostly 57.1 µM), inactives show at the highest dose activity change, negative = inhibition, actives largely listed as inhibitors; hit rate 0.12% among 150,000; purified 12-hLO, xylenol orange hydroperoxide absorbance; also: potency is read from the fitted curve at half-maximal effect; nearly all actives have a fitted effect of over 55% in size
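Purified human 12hLO (150 nM final) was preincubated with compounds for 15 min at room temperature in 25 mM Hepes pH 7.0, 0.01% Triton X-100, then reacted with 40 uM arachidonic acid for 30 min. Hydroperoxide was detected with ferrous iron/xylenol orange.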
HPGD inh: qHTS Assay for Inhibitors of HPGD (15-Hydroxyprostaglandin Dehydrogenase); AID 894, 2007; Potency, µM, inactives show top-dose activity change, negative = inhibition, hits mostly inhibitors; 15-hydroxyprostaglandin dehydrogenase [NAD(+)] (Homo sapiens), P15428; purified HPGD, NADH fluorescence kinetic, PGE2 substrate; hit rate 4.3% among 150,000; active = well fitted inhibition curve with a large enough effect, not every such curve was filed as active; inconclusive = small, poorly fitted or top-dose-only effect, or another doubt; inactive = no such curve, though single readings can be large or run the other way; also: potency is read from the fitted curve at half-maximal effect
Target sequence (P15428 whole entry, looked up): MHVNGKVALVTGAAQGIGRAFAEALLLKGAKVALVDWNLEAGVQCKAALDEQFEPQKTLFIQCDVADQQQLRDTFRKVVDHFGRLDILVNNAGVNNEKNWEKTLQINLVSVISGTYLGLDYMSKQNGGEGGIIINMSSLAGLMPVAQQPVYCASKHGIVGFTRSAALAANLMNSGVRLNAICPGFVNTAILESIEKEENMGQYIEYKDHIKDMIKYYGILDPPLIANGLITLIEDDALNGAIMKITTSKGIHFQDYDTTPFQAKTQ
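20 nM HPGD preincubated 15 min at room temperature with compound in 50 mM Tris-HCl pH 8, 0.01% Tween 20. Started with 1 mM NAD+ and 30 uM prostaglandin E2; NADH fluorescence (360/450 nm) read 5 times over 30-s intervals, last minus first.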
IMPase inh: qHTS Assay for Identifying the Cell-Membrane Permeable IMPase Inhibitors; 120,000 tested, under 10 active; CHO-M1 cells, IP1 accumulation, HTRF TR-FRET ratio; inhibition (IP1 accumulation), % at 46.1 µM; Inositol monophosphatase 1 (Rattus norvegicus), P97697; active = well fitted curve in the direction sought with a large enough effect in the signal ratio, not every such curve was filed as active; inconclusive = small, poorly fitted or top-dose-only effect, or a change in a side signal; inactive = no such curve, though single readings can be large or run the other way; the % refers to the signal ratio;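 also: cells stimulated with carbachol in lithium chloride buffer; plate controls were DMSO basal wells for no effect and reference inhibitor wells for full effect; higher means more IMPase inhibition seen as more IP1 and lower FRET ratio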
Target sequence (P97697 whole entry, looked up): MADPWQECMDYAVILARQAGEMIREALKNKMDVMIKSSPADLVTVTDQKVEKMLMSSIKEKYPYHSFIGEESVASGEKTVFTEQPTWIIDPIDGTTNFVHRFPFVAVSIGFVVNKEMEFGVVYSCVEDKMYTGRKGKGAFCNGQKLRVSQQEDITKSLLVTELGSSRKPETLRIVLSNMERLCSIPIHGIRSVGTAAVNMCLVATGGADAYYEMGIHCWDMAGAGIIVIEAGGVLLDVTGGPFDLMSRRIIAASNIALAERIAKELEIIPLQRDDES
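CHO-M1 cells (CHO stably expressing M1 receptor), compound up to 46 uM final, stimulated with carbachol (50 uM as added) in buffer with 50mM LiCl, pH 7.4, 30 min at 37C. Cytosolic IP1 read by TR-FRET; AC50 from Hill fits.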
IMPase Li cell: qHTS Assay for Identifying the Cell-Membrane Permeable IMPase Inhibitors: Potentiation with Lithium. CHO-M1 cells, IP1 TR-FRET (IP-One), carbachol + lithium. Potency, µM (series often up to 59.4 µM), for inactives: top-dose activity, negative = IMPase inhibition, hits mostly inhibitors. hit rate 0.35% among 210,000;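 also: IP1 builds up when IMPase is blocked and the TR-FRET signal falls; potency is read from the fitted curve at half-maximal effect; plate controls were basal vehicle for no effect and high inhibitor control for full effect; nearly all actives have a fitted effect of over 50% in size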
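IP1 accumulation measured by competitive TR-FRET in lysed CHO-M1 cells after 30 min compound exposure at 37C, with a small lithium addition to potentiate weak responses. Hill-equation AC50 from ratio and donor-channel data.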
Active calls of the source: *; ? = inconclusive; nt = no result shown; ! = a repeat was not active; [ ] = remark or other dose. Hits are enriched below; roughly 5.4% of the tested compounds scored in any of these assays. Unless noted, calls follow the shape of the dose curve; as a rule, active = well fitted curve in the direction sought with a large enough effect; inconclusive = small, poorly fitted or top-dose-only effect, or another doubt; inactive = no such curve, though single readings can be large; an effect the other way counts as inactive or inconclusive. Unless noted, % is scaled to controls: 0 for no effect and ±100 for the full control effect.

SMILES	ALOX15B inhib	PNC assembly inh	12-hLO inh	HPGD inh	IMPase inh	IMPase Li cell
COc1ccccc1N1CCN(C(=O)C2c3ccccc3Oc3ccccc32)CC1	1%	?	-9%	-19%	10	1%[38.3 µM]
CCCC(=O)Nc1ccc(NC(=O)CCc2ccccc2)cn1	-5%	-114*	0%	-10%	-5	-4%[38.3 µM]
COC(=O)C(O)(CC(=O)Nc1ccc(OC)cc1)C(F)(F)F (centres undefined)	nt	?	0%	2%	-11[0.369 µM]	-3%
COc1ccccc1N1C(=O)CC(Sc2ncccc2C(=O)O)C1=O (centres undefined)	nt	-100*	1%	-8%	3	2%
O=C(NCc1ccco1)c1ccc(COc2cccc3ccccc23)cc1	nt	0	2%	?	6	4%
CCCC=O	-9%	nt	0%	-11%	nt	7%
CC(=O)Nc1ccc(S(=O)(=O)N(Cc2ccccc2)Cc2ccccc2)cc1	nt	nt	nt	nt	0	nt
COC(=O)NNS(=O)(=O)c1ccc(C)cc1	nt	-99*	-2%	-5%	nt	-6%
c1ccc2nc(-c3nc4ccccc4o3)ccc2c1	-3%	-107*	-2%	?	7	33%[38.3 µM]
CN1CCc2c(sc3c2C(=O)NC(c2ccco2)N3)C1 (centres undefined)	29%	16	-4%	?	9	11%[38.3 µM]
Cc1cc(C)n(S(=O)(=O)c2ccc3ccccc3c2)n1	-5%	-8	-1%	-29%	12	4%[38.3 µM]
CCCCCCCCCCCCC/C=C/[C@@H](O)[C@H](CO)NC(C)=O	nt	nt	nt	nt	nt	-4%
CC1CCN(S(=O)(=O)c2ccc(C(=O)NCc3ccc4c(c3)OCO4)cc2)CC1	-1%	?	0%	-7%	3	14%[38.3 µM]
CCOC(=O)C1CSc2[nH]c(=O)sc2C1c1ccccc1 (centres undefined)	-17%	5	-1%	-7%	1	1%[38.3 µM]
Cc1cc(NC(=O)CSc2nc3c(sc4ccccc43)c(=O)n2CCCN2CCOCC2)n[nH]1	13%	-83*	1%	-9%	-3	?
O=C1CSC(=Nc2cc(Cl)ccc2Cl)N1	3%	-17	-1%	10µM*	-6	14%[38.3 µM]
CC(C)CN(C(=O)COC(=O)c1ccccc1SCC(=O)NC1CCCCCC1)C1CCS(=O)(=O)C1 (centres undefined)	nt	30	-3%	-22%	3	12%
Cn1c(C(=O)N2CCCCCC2)cc2c(=O)n(C)c3ccccc3c21	4%	?	2%	2.8µM*	1	-12%[38.3 µM]
C[C@H](C(=O)c1ccncc1)c1ccccn1	-4%[11.4 µM]	nt	1%[11.4 µM]	-15%	nt	3%
COC(=O)Nc1nc(-c2ccccc2)c(C(=O)c2ccc(Cl)cc2)s1	7%	-102*	4%	-3%	-6	26%[38.3 µM]
O=C(/C=C/c1ccc(-c2ccccc2)o1)c1ccccc1	nt	-8	-1%	3.5µM*	0	-10%
O=C(Cn1nc(C(F)(F)F)c2c1CCC2)Nc1ccccc1C(F)(F)F	nt	-100*	-4%	-10%	1	8%
CCOC(=O)NC(CC(=O)O)c1ccc(OC)cc1 (centres undefined)	1%	-100*	-3%	3%	0	-6%[38.3 µM]
CCOc1ccccc1NC(=O)CSc1nc(-c2cccs2)cc(C(F)(F)F)n1	nt	nt	nt	nt	-1	nt
Cc1ccc(Oc2nc3c(c(=O)n(Cc4ccccc4)c(=O)n3C)n2C)cc1C	nt	nt	nt	nt	6	nt
SMILES	ALOX15B inhib	PNC assembly inh	12-hLO inh	HPGD inh	IMPase inh	IMPase Li cell
Cc1cccc(CC2CC(=O)N(c3nc4ccccc4s3)C2=O)c1 (centres undefined)	nt	nt	nt	nt	nt	2%
Cc1ccc(O)c(N=Nc2ccccc2)n1	?	nt	-17%	22µM*!	16	16%
CCOc1cc(/C=N/NC(=O)Cn2nc([N+](=O)[O-])cc2C)cc(Br)c1OCc1ccccc1F	-3%	39	-3%	-19%	3	36%[38.3 µM]
O=C(NC(=S)Nc1ccc(N2CCOCC2)cc1)c1ccco1	nt	-3	-1%	22µM*	nt	-6%
COc1ccccc1/C=C/C=N/n1c(COc2ccccc2)n[nH]c1=S	?	10	-10%	?	4	-5%[38.3 µM]
O=c1c(O)c(-c2cc(O)c(O)c(O)c2)oc2cc(O)cc(O)c12	?	nt	?	7.9µM*	?	10%
COc1ccc(/C=C(/NC(=O)c2ccccc2)C(=O)N/N=C/c2ccc3c(c2)OCO3)cc1OC	1%	60	1%	32µM*	-2	-14%[38.3 µM]
O=C(Cc1ccccc1)Nc1ccc(Br)c(Cl)c1	nt	-82*	-4%	-21%	nt	12%
C[N@@+]1(Cc2ccc(Cl)c(Cl)c2)CCC[C@@H]1c1ccc[n+](Cc2ccc(Cl)c(Cl)c2)c1	2%[11.4 µM]	nt	-3%[11.4 µM]	-7%	nt	19%
O=C(NC(=S)Nc1ccc(Oc2ccc(Cl)cc2)cc1)c1ccccc1	?	53	13µM*	-16%	8	10%[38.3 µM]
COc1ccc(N2C(=O)CC(Nc3ccc(N4CCOCC4)cc3)C2=O)c(OC)c1 (centres undefined)	32µM*	-88*	-29%	-1%	3	35%[38.3 µM]
Cc1ccc2oc3c(c(=O)c2c1)C(c1ccc(O)cc1)N(c1nc(C)c(C)s1)C3=O (centres undefined)	nt	nt	nt	nt	-5	nt
CCOc1ccc(N(CC(=O)Nc2ccc3c(c2)OCO3)S(=O)(=O)c2ccccc2)cc1	nt	nt	nt	nt	5	nt
CCC(CC)n1[nH]c(=O)c2c(C)cc(C)nc21	-3%	-82*	1%	-6%	3	2%
Cc1sccc1/C=N/NC(=O)c1cccc2ccccc12	nt	-104*	-4%	-7%	nt	-5%
CN(C)CCC(=O)[C@@]1(O)CC[C@H]2[C@H]3CC=C4C[C@@H](O)CC[C@]4(C)[C@H]3CC[C@]21C	-8%[11.4 µM]	nt	-1%[11.4 µM]	-11%	nt	-5%
COC(=O)N[C@@H](c1cccc(F)c1)C(C(C)=O)C(=O)OC (some centres undefined)	nt	nt	nt	-9%	nt	26%
CCOc1cc(/C=N\NC(N)=O)cc(Br)c1OC(C)C	nt	-97*	0%	2%	nt	1%
COc1ccc(C2CC(=O)c3c([nH]c(C(=O)OC4CCCCCC4)c3C)C2)cc1OC (centres undefined)	nt	nt	nt	nt	2	nt
Nc1c(C(=O)Nc2ccccc2F)sc2nc(Cc3ccccc3)cc(C(F)(F)F)c12	6%	18	4%	-9%	?	10µM*
Cc1cc(C)nc(SCC(=O)N2CCCCC2)n1	2%	?	-2%	7.9µM*	7	-8%[38.3 µM]
C/C=C1\CC2C=CC1C2 (centres undefined)	1%	nt	-3%	-9%	nt	4%
